Screens (PubChem BioAssay)
Compounds with a hit are over-represented: about 19% of the library has one in this group of screens.
MARV entry inh = qHTS for inhibitors of binding or entry into cells for Marburg Virus; Marburg virus pseudotyped entry inhibition, cell reporter; Potency, µM (titrated, usually from 37.8 µM), hits mostly inhibitors; hit rate 1.8% among 300,000; calls by dose curve; tested in HEK293 cells
Pf growth 96h = Primary qHTS for delayed death inhibitors of the malarial parasite plastid, 96 hour incubation; P. falciparum luciferase reporter growth, 96 h; Potency, µM (titrated, usually from 28.7 µM), usual class: inhibitors; hit rate 6.9% among 320,000
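Plates of compound plus infected erythrocytes (2% hematocrit, 0.05% parasitemia final) incubate 96 hours, 37 C, 5% CO2. Detection reagent added; reduced luminescence from the parasites' luciferase reporter flags inhibition.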
Shiga toxin inh = A qHTS for Small Molecule Inhibitors of Shiga Toxin; Vero cells, Shiga toxin protein synthesis inhibition reporter; inhibition, % at 38.7 µM; hit rate 9.2% among 290,000; in the data active = inhibition mostly above about 28%, no sharp cut-off; inactive = mostly below about 43%
Pf growth 48h = Primary qHTS for delayed death inhibitors of the malarial parasite plastid, 48 hour incubation; Potency, µM (top dose mostly 28.7 µM), actives largely listed as inhibitors; hit rate 5.9% among 310,000; P. falciparum luciferase growth in erythrocytes, 48 h
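Parasite viability was followed by luminescence of a genomically integrated firefly luciferase. Cultures held 0.1% parasitemia at 2% hematocrit (final), incubated under 5% CO2 at 37 C.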
CHX counter = Cycloheximide Counterscreen for Small Molecule Inhibitors of Shiga Toxin; cell reporter, cycloheximide protein synthesis inhibition counterscreen; max response, %; hit rate 12% among 300,000; AID 2314, 2010; in the data active = max response mostly above about 13%, no sharp cut-off; inactive = mostly below about 14%; also: read at 38.3 µM for the half of the compounds with a filed dose
Lassa entry inh = qHTS for Inhibitors of binding or entry into cells for Lassa Virus. Lassa virus pseudotype entry inhibition, cell reporter. Potency, µM (series often up to 37.9 µM), usual class: inhibitors. hit rate 1.2% among 300,000. AID 540256, 2011; calls by dose curve; tested in HEK293 cells; also: nearly all actives have a fitted effect of over 50% in size
Numbers stand for hits; i = inactive; ? = inconclusive; nt = not tested or not shown; + = active, no number. Unless noted, calls follow the shape of the dose curve; as a rule, active = well fitted inhibition curve with a large enough effect; inconclusive = small, poorly fitted or top-dose-only effect, or another doubt; inactive = no such curve, though single readings can be large or run the other way.

SMILES	MARV entry inh	Pf growth 96h	Shiga toxin inh	Pf growth 48h	CHX counter	Lassa entry inh
CC(C)(C)c1ccc(C(=O)Nc2c(C(=O)c3ccc(F)cc3)oc3ccccc23)cc1	i	nt	nt	nt	nt	i
CCOC(=O)c1c(NC(=S)N2CCN(C)CC2)sc(C)c1-c1ccccc1	?	i	i	?	i	8.91µM
CN(C)N1C(N)=C(C#N)C(c2ccccc2)C2=C1CC(C)(C)CC2=O (stereo not given)	i	i	i	nt	i	i
CCOC(=O)C1=C(C)N=C2SC(C)C(=O)N2C1c1ccc(OCC)c(OCC)c1 (stereo not given)	i	i	i	12µM	i	i
COc1ccc2nc(NC(=O)CSc3nnc(C)s3)sc2c1	?	i	i	i	12	i
Cc1nnc(SCc2nc3ccccc3[nH]2)s1	i	i	i	i	i	i
Cc1cc(NC(=O)COc2ccc3ccccc3c2)no1	i	?	i	i	31	i
C/C(=N\NC(=O)Cc1ccccc1)c1cccnc1	nt	i	i	i	i	nt
Cc1cccc(Nc2nnc(SCC3CCCCO3)s2)c1C (stereo not given)	?	12µM	66	?	54	?
Cc1cc(NC(=O)c2cccc(COc3ccc(Br)cc3)c2)no1	7.3µM	i	+	i	112	13µM
Cc1nc2ccccc2cc1OCc1ccccc1	i	i	i	i	46	i
O=C(N/N=C/c1ccccc1F)c1csc2c1CCCC2	i	i	79	i	42	11µM
O=C(Nc1cccc([N+](=O)[O-])c1)c1ccncc1	i	i	i	i	i	i
COc1ccc(-c2[nH]ncc2CN(C)C(C)c2ccncn2)c(F)c1 (stereo not given)	i	?	i	i	i	i
CN(C)C(CNC(=O)C1CCN(S(=O)(=O)c2ccccc2C(F)(F)F)CC1)Cc1ccccc1 (stereo not given)	i	9.3µM	nt	?	nt	i
CCOC(=O)c1ccc(N2C(=O)CC(N3CCC(C#N)(c4ccccc4)CC3)C2=O)cc1 (stereo not given)	i	i	i	?	i	i
CC1CCN(CCNC(=O)c2ccc(NC(=O)C3CCCO3)cc2)CC1 (stereo not given)	i	i	i	i	i	i
CCN1C(=O)C(=Cc2ccc(N3CCOCC3)o2)C(=O)N(CC)C1=S	nt	i	i	i	i	nt
Cc1ccc(CSCC(=O)N(C)CC(=O)Nc2ccccc2Cl)cc1	i	i	nt	?	nt	i
CCN(CC)CCOC(=O)c1ccc(NC(=O)/C=C/c2cccs2)cc1	?	?	118	?	75	i
Cc1ccc(-c2noc(C3CCCN(C(=O)C4CCCCC4)C3)n2)o1 (stereo not given)	i	1.04µM	i	nt	23.6	?
CSc1ccc(CC(=O)N2CCC(n3nccc3NC(=O)C3CC3)CC2)cc1	nt	?	75	i	45	nt
COc1ccc(S(=O)(=O)N2CCC(C(N)=O)(N3CCCCC3)CC2)cc1OC	i	i	i	i	i	?
CCOC(=O)c1c(C)nc2c3ccccc3ccn12	?	i	36.8	i	32.0	i
CCCC(=O)OCC(=O)Nc1ccc2c(c1)OCO2	?	i	i	i	15	i
SMILES	MARV entry inh	Pf growth 96h	Shiga toxin inh	Pf growth 48h	CHX counter	Lassa entry inh
CC(=O)c1cc2c(cc1NC(=O)CCn1cccc1)OCO2	i	?	i	i	i	i
CC(C)n1c(Nc2ccccc2)nc2ccccc21	i	?	i	i	i	?
O=C(CCn1c(=O)sc2ccccc21)NCCC1=CCCCC1	i	i	i	i	i	i
COc1cccc(CNC(=O)c2ccc(C3SCCS3)cc2)c1	nt	?	i	i	26.4	nt
CC(C)Oc1ccc(C2CC(=O)N(c3cccc(C(=O)O)c3)C2=O)cc1 (stereo not given)	?	i	i	nt	i	i
COc1cc(CN(C(=O)Nc2cccc(Cl)c2)c2ccccn2)cc(OC)c1OC	i	nt	nt	nt	nt	i
COc1ccc(NC(=O)CS(=O)(=O)c2cn(CC(=O)N3CCOCC3)c3ccccc23)cc1OC	nt	7.38µM	i	i	i	nt
O=C(Nc1nc2c(s1)CCCC2)c1ccc(Br)s1	?	i	111	i	42	?
O=C(CSc1nnnn1-c1ccc(Cl)cc1)NC(=O)Nc1ccc2c(c1)OCCO2	i	i	72	i	29	i
OC(c1ccccc1)c1cccnc1 (stereo not given)	i	i	i	i	i	i
COCCCn1c(=NC(C)=O)c(C#N)cc2c(=O)n3cccc(C)c3nc21	i	?	i	i	i	i
Fc1ccc(-c2[nH]ncc2CN2CCN(c3ccc(F)cc3)CC2)cc1	?	i	i	i	i	?
CCCC(CCC(=O)Nc1nccs1)C(=O)O (stereo not given)	?	i	i	i	i	i
